This passage reports growth inhibition results from PubChem BioAssay (NCI).

Assay [1] can be described thus: NCI Yeast Anticancer Drug Screen. Data for the rad50 strain (AID 155).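 Further: 0% = growth of vehicle-only cultures of the same strain.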 To be noted: S. cerevisiae rad50 strain growth inhibition; at 50.0 µM; hits give high values. An outline of the steps: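 DNA repair mutant yeast, compound exposure, growth read-out; inhibition is taken relative to vehicle.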
A short description of assay [2]: NCI Yeast Anticancer Drug Screen. Data for the mec2-1 strain (AID 157). To be noted: S. cerevisiae mec2-1 strain, at 50.0 µM, hits give high values. An outline of the steps:
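Strain: mec2-1 (DNA repair/cell cycle alteration). Compound exposure, then growth measured; inhibition expressed relative to vehicle.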

A short description of assay [3]: NCI Yeast Anticancer Drug Screen. Data for the sgs1 mgt1 strain (AID 161).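 Further: 0% = growth of cultures given vehicle only.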 To be noted: S. cerevisiae sgs1 mgt1 strain, at 50.0 µM, hits give high values. An outline of the steps:
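Genetically altered yeast, compound exposure, growth inhibition relative to vehicle.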

The nature of assay [4]: NCI Yeast Anticancer Drug Screen. Data for the cln2 rad14 strain (AID 165).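 Further: 0% = growth equal to vehicle treated cultures.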 To be noted: S. cerevisiae cln2 rad14 strain, at 50.0 µM, hits give high values. An outline of the steps: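 Compounds are applied to the cln2 rad14 yeast strain, and growth is then compared with that of vehicle-treated cultures to give inhibition.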
Assay [5] is described as follows: NCI Yeast Anticancer Drug Screen. Data for the bub3 strain (AID 167). To be noted: S. cerevisiae bub3 mutant strain, at 50.0 µM, hits give high values. In a few lines:
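In this screen, a yeast mutant lacking normal mitotic checkpoint function is challenged with compound. Relative growth versus vehicle gives the inhibition value.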

The nature of assay [6]: NCI Yeast Anticancer Drug Screen. Data for the mlh1 rad18 strain (AID 175). To be noted: S. cerevisiae mlh1 rad18 strain growth inhibition; at 50.0 µM; hits give high values. An outline of the steps: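 Read-out is yeast growth inhibition, calculated against vehicle-only controls. The compound was applied to a strain engineered with DNA damage repair alterations.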

Structures are written as SMILES. About 79,000 compounds went through this panel and 15% of them were active in at least one assay; those are over-represented in the sample as a whole. Values without a mark were called inactive. Calls of active or inactive are those of the source. No stated cut-off is given here; in the data, active means growth inhibition above about 70%; inactive means the rest. Where a SMILES comes first, the peptide text is derived from it. [ ]: non-standard residue; d: D form. The star is where a group is joined. ξ: configuration not given here. ξD = NC(CC(=O)O)C(=O)O; Boc = CC(C)(C)OC(=O)*; Aib = CC(C)(N)C(=O)O; OBn = c1ccc(CO*)cc1

As to `N#CC1(C#N)CC1c1ccccc1` (stereo unspecified), the growth inhibition is 8.55% in assay [1]; 10.7% in assay [2]; 6.75% in assay [3]; -6.1% in assay [4]; -2.9% in assay [5]; 29.3% in assay [6].

Regarding `CC(C)(C)OC(=O)NC(CC(=O)OCc1ccccc1)C(=O)NC(C)(C)C(N)=O` (stereo unspecified) (Boc-[ξD](OBn)-[Aib]-NH2), the growth inhibition in assay [1] is 5.25%; in assay [2] it was 11.8%; in assay [3] it was 2%; in assay [4] it was 26.6%; in assay [5], 23.4%; in assay [6] it was -19.8%.

Regarding `CCCNC(=O)Nc1ccc(OCC)cc1`, the growth inhibition was 0.1% in assay [1]; -11.3% in assay [2]; -14.8% in assay [3]; -36.8% in assay [4]; 2.2% in assay [5]; 5.5% in assay [6].

For `O=C(NC(=O)C1(C(=O)O)CCCC1)Nc1ccccc1`, the growth inhibition was 7.95% in assay [1]; -7.05% in assay [2]; 6.4% in assay [3]; -39.1% in assay [4]; 27.4% in assay [5]; -9.15% in assay [6].

Consider `COc1cc(-c2ccc(Br)[nH]2)[nH]c1C=NCC(C)C`, for which the growth inhibition was 78.5% (active) in assay [1]; 78.5% (active) in assay [2]; 78.8% (active) in assay [3]; 78.2% (active) in assay [4]; 69% in assay [5]; 86.7% (active) in assay [6].

Take `COC(=O)[C@@]12OC[C@]34[C@H]([C@@H](O)[C@@H]1O)[C@@]1(C)CC(=O)C(O)=C(C)[C@@H]1C[C@H]3OC(=O)[C@H](OC(=O)/C=C(\C)C(C)CO)[C@@H]24` (stereo partly specified): the growth inhibition in assay [1] was -0.7%; in assay [2], -16.7%; in assay [3] it was -13.3%; in assay [4] it was -1.7%; in assay [5], -18.9%; in assay [6], -28.8%.

In the case of `CCNC(=O)C1CCCN1C(=O)C(CCCN=C(N)N)NC(=O)C(CC(C)C)NC(=O)C(Cc1c[nH]c2ccccc12)NC(=O)C(Cc1ccc(O)cc1)NC(=O)C(CO)NC(=O)C(Cc1c[nH]c2ccccc12)NC(=O)C(Cc1cnc[nH]1)NC(=O)C1CCC(=O)N1` (stereo unspecified), the growth inhibition in assay [1] is -11.6%; in assay [2] it was -10.6%; in assay [3], -18.5%; in assay [4] it was -21.6%; in assay [5] it was 6.05%; in assay [6], 10.2%.

As to `CSC(=NCCN=C(NS(=O)(=O)c1ccc(Cl)cc1)SC)NS(=O)(=O)c1ccc(Cl)cc1`, the growth inhibition was 5.95% in assay [1]; -5.3% in assay [2]; 7.15% in assay [3]; 1.5% in assay [4]; 4.15% in assay [5]; 5.8% in assay [6].

As for `O=Cc1cc(O)ccc1[N+](=O)[O-]`, the growth inhibition in assay [1] was 11.4%; in assay [2], -19.2%; in assay [3], -9.55%; in assay [4], 13.3%; in assay [5], -13.4%; in assay [6], 16.1%.

Consider `NC(=O)c1ncn(C2OC(CO)C(O)C2O)c1C(N)=O` (stereo unspecified), for which the growth inhibition in assay [1] was -7.6%; in assay [2], -24.8%; in assay [3], -12.5%; in assay [4], -4.9%; in assay [5], -0.3%; in assay [6], -24.6%.

In the case of `CCOC(=O)/C(=C\c1ccnc2ccccc12)P(=O)(OCC)OCC`, the growth inhibition in assay [1] was 11.7%; in assay [2], 4%; in assay [3], 15.4%; in assay [4], 11.1%; in assay [5], 10.3%; in assay [6] it was 23.1%.

On to `CC(C(=O)O)C(Nc1ncnc2c1ncn2C1OC(CO)C(O)C1O)C(=O)O` (stereo unspecified), for which the growth inhibition in assay [1] was -8.4%; in assay [2] it was -12.2%; in assay [3], -27.6%; in assay [4], -2.1%; in assay [5], 3.5%; in assay [6], -26.4%.

As to `CCCc1cc(=O)oc2c3c(c4c(c12)OC(C)(C)CC4)O[C@H](C)C(C)[C@@H]3O` (stereo partly specified), the growth inhibition in assay [1] is 9.9%; in assay [2], 7.45%; in assay [3], 22.1%; in assay [4], -11.3%; in assay [5], 2.85%; in assay [6], -10.6%.

Take `NCC(c1ccccc1)C1CCCCC1` (stereo unspecified): the growth inhibition was 13.2% in assay [1]; -2.35% in assay [2]; 5.05% in assay [3]; -7.5% in assay [4]; -3.9% in assay [5]; 15% in assay [6].

Consider `CN1Cc2cc3c(cc2-c2ccccc21)OCO3`, for which the growth inhibition was -23.7% in assay [1]; -35.7% in assay [2]; -44.9% in assay [3]; 6.4% in assay [4]; -36.5% in assay [5]; -35.6% in assay [6].

Turning to `Fc1ccccc1C(Nc1nc2ccccc2s1)Nc1nc2ccccc2s1`, the growth inhibition in assay [1] was 13.4%; in assay [2], 6.05%; in assay [3] it was -7.3%; in assay [4], -0.3%; in assay [5] it was -3.15%; in assay [6], 1.35%.

For the compound `CC1(C)SC(N=C=Nc2ccccc2)CN1C=O` (stereo unspecified), the growth inhibition in assay [1] is 8.55%; in assay [2] it was 1.85%; in assay [3], -14.4%; in assay [4] it was -10.1%; in assay [5], 9.5%; in assay [6], -0.4%.

For the compound `CCCCNC(=O)OCC`, the growth inhibition in assay [1] is -34.5%; in assay [2] it was -25.6%; in assay [3], 2.4%; in assay [4], -26.8%; in assay [5], -0.35%; in assay [6], 5.9%.

For the compound `NNC(=O)c1ccccc1F`, the growth inhibition is -19.6% in assay [1]; -19.4% in assay [2]; -16.3% in assay [3]; -4.7% in assay [4]; -10.2% in assay [5]; -19.2% in assay [6].

With `Cc1ccc(/C=C/c2ccc3ccccc3c2)cc1`, the growth inhibition in assay [1] was -6.6%; in assay [2], -9.3%; in assay [3], 9.05%; in assay [4], -14.6%; in assay [5] it was -4.8%; in assay [6] it was -3.85%.

As to `CC1=NN(c2ccccc2)C(=O)CC1`, the growth inhibition is -3.65% in assay [1]; -8.8% in assay [2]; 26.5% in assay [3]; 16.6% in assay [4]; 16.3% in assay [5]; 5.05% in assay [6].
